The panel holds about 79,000 compounds, 15% with a hit somewhere; the sample as a whole holds those more often. The source made the active and inactive calls. Rule as the data show it: active = growth inhibition above about 70%; inactive = the rest.
Tests used:
[1] = NCI Yeast Anticancer Drug Screen. Data for the rad50 strain (AID 155);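 also: 0% = growth of vehicle-only cultures of the same strain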; conditions: S. cerevisiae rad50 strain growth inhibition, stronger effect = higher value
Outline: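 DNA repair mutant yeast, compound exposure, growth read-out; inhibition is taken relative to vehicle.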

[2] = NCI Yeast Anticancer Drug Screen. Data for the mec2-1 strain (AID 157); conditions: S. cerevisiae mec2-1 strain, stronger effect = higher value
Outline: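 Mutant yeast (mec2-1) grown with compound; growth inhibition relative to vehicle control reported.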

[3] = NCI Yeast Anticancer Drug Screen. Data for the sgs1 mgt1 strain (AID 161);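 also: 0% = growth of cultures given vehicle only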; conditions: S. cerevisiae sgs1 mgt1 strain, stronger effect = higher value
Outline: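 Growth of a repair-deficient yeast mutant was monitored after compound treatment and expressed as inhibition relative to vehicle-treated cultures.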

[4] = NCI Yeast Anticancer Drug Screen. Data for the cln2 rad14 strain (AID 165);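 also: 0% = growth equal to vehicle treated cultures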; conditions: S. cerevisiae cln2 rad14 strain, stronger effect = higher value
Outline: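 Readout is yeast growth inhibition versus vehicle-treated controls, using a strain with cln2 and rad14 alterations exposed to compound.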

[5] = NCI Yeast Anticancer Drug Screen. Data for the bub3 strain (AID 167); conditions: S. cerevisiae bub3 mutant strain, stronger effect = higher value
Outline: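 In this screen, a yeast mutant lacking normal mitotic checkpoint function is challenged with compound. Relative growth versus vehicle gives the inhibition value.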

[6] = NCI Yeast Anticancer Drug Screen. Data for the mlh1 rad18 strain (AID 175); conditions: S. cerevisiae mlh1 rad18 strain growth inhibition, stronger effect = higher value
Outline: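 Genetically defined yeast (DNA repair-deficient) exposed to compounds; growth inhibition determined relative to vehicle.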

[7] = at 5.0 µM (retest, dose inferred, filed as 0.5)
[8] = at 50.0 µM (retest, dose inferred, filed as 5.0)

Measured: growth inhibition

CCN(CC)CCOC(=O)c1ccc(N=Nc2cc(Cl)c(C)cc2O)cc1
inactive: [1]; [7] 26% | [2]; [7] 29% | [3]; [7] 55% | [4]; [7] 13% | [5]; [7] 58% | [6]; [7] 28%
active: [1]; [8] 98% | [1]; at 50.0 µM 99.3% | [2]; [8] 99% | [2]; at 50.0 µM 99.2% | [3]; [8] 99% | [3]; at 50.0 µM 95.2% | [4]; [8] 98% | [4]; at 50.0 µM 99% | [5]; [8] 99% | [5]; at 50.0 µM 99.1% | [6]; [8] 99% | [6]; at 50.0 µM 99.1%

Fc1ccc(CN2COc3c(cc(Cl)c4cccnc34)C2)cc1
active: [1]; [8] 97% | [1]; at 50.0 µM 99.2% | [2]; [8] 97% | [2]; at 50.0 µM 99.6% | [3]; [8] 99% | [3]; at 50.0 µM 99.6% | [4]; [8] 98% | [4]; at 50.0 µM 99.3% | [5]; [8] 99% | [5]; at 50.0 µM 99.5% | [6]; [8] 99% | [6]; at 50.0 µM 99.5%
inactive: [1]; [7] 9% | [2]; [7] 1% | [3]; [7] 2% | [4]; [7] -8% | [5]; [7] -5% | [6]; [7] 11%

CN(C)c1ccc(/C=N/N=C(\C#N)[S][Sn]([Cl])([c]2ccccc2)[c]2ccccc2)cc1
active: [1]; [7] 98% | [1]; [8] 95% | [1]; at 50.0 µM 97.5% | [2]; [7] 98% | [2]; [8] 96% | [2]; at 50.0 µM 97.3% | [3]; [7] 98% | [3]; [8] 96% | [3]; at 50.0 µM 97.5% | [4]; [7] 98% | [4]; [8] 89% | [4]; at 50.0 µM 95% | [5]; [7] 98% | [5]; [8] 95% | [5]; at 50.0 µM 97% | [6]; [7] 97% | [6]; [8] 96% | [6]; at 50.0 µM 97.2%

O=C(NNc1ccc(F)cc1)C12CC3CC(CC(C3)C1)C2
inactive: [1]; [7] 9% | [2]; [7] 3% | [2]; [8] 68% | [2]; at 50.0 µM 17.8% | [3]; [7] 4% | [3]; at 50.0 µM 53.2% | [4]; [7] 4% | [4]; [8] 57% | [4]; at 50.0 µM 27.1% | [5]; [7] -3% | [6]; [7] 2% | [6]; at 50.0 µM 27.1%
active: [1]; [8] 90% | [1]; at 50.0 µM 98.4% | [3]; [8] 98% | [5]; [8] 97% | [5]; at 50.0 µM 98.3% | [6]; [8] 98%

OC1(CCc2ccccc2)COC(C(F)(F)F)(C(F)(F)F)C1 (configuration not stated)
active: [1]; at 50.0 µM 76.4% | [3]; at 50.0 µM 78.4% | [6]; at 50.0 µM 74.8%
inactive: [1]; [7] 18% | [1]; [8] 24% | [2]; [7] 16% | [2]; [8] 18% | [2]; at 50.0 µM 66% | [3]; [7] 14% | [3]; [8] 23% | [4]; [7] 1% | [4]; [8] 23% | [4]; at 50.0 µM 52.8% | [5]; [7] 5% | [5]; [8] 21% | [5]; at 50.0 µM 61.1% | [6]; [7] 26% | [6]; [8] 30%

CCC1(c2ccc(N3C(=O)c4ccccc4C3=O)cc2)CCC(=O)NC1=O (configuration not stated)
active: [3]; at 50.0 µM 86.3%
inactive: [1]; [7] 1% | [1]; [8] -3% | [1]; at 50.0 µM -5.4% | [2]; [7] -36% | [2]; [8] -24% | [2]; at 50.0 µM -13.2% | [3]; [7] -20% | [3]; [8] 5% | [4]; [7] -17% | [4]; [8] 3% | [4]; at 50.0 µM 9.4% | [5]; [7] -17% | [5]; [8] -19% | [5]; at 50.0 µM -8.6% | [6]; [7] -27% | [6]; [8] -25% | [6]; at 50.0 µM 5.4%

O=C(NCCCCCCNC(=O)n1cc(F)c(=O)[nH]c1=O)NCCCOCCOCCOCCOCCOCCOCCOCCOCCOCCOCCOCCOCCOCCOCCOCCOCCOCCOCCOCCOCCOCCCNC(=O)C(O)C(O)C(O)C(O)CO (configuration not stated)
active: [2]; at 50.0 µM 82% | [3]; [8] 87% | [3]; at 50.0 µM 76.8%
inactive: [1]; [7] 6% | [1]; [8] 31% | [1]; at 50.0 µM 42.2% | [2]; [7] 4% | [2]; [8] 60% | [3]; [7] 23% | [4]; [7] 33% | [4]; [8] 8% | [4]; at 50.0 µM 24.4% | [5]; [7] 11% | [5]; [8] 34% | [5]; at 50.0 µM -4.9% | [6]; [7] 7% | [6]; [8] 35% | [6]; at 50.0 µM -10.8%

N=C(N)c1ccc(N=Nc2cc(/C=C/c3ccccc3)ccc2O)cc1
active: [1]; [8] 98% | [1]; at 50.0 µM 97.7% | [2]; [8] 99% | [2]; at 50.0 µM 99% | [3]; [8] 98% | [3]; at 50.0 µM 98.5% | [4]; [8] 98% | [4]; at 50.0 µM 98.3% | [5]; [8] 98% | [5]; at 50.0 µM 98% | [6]; [8] 98% | [6]; at 50.0 µM 98.8%
inactive: [1]; [7] 24% | [2]; [7] 2% | [3]; [7] 24% | [4]; [7] 3% | [5]; [7] 2% | [6]; [7] 7%

CCOC(=O)c1c(-c2ccccc2)csc1NC(=O)CBr
active: [1]; [8] 98% | [1]; at 50.0 µM 99.1% | [2]; [8] 99% | [2]; at 50.0 µM 98.3% | [3]; [8] 99% | [4]; [8] 98% | [4]; at 50.0 µM 91.8% | [5]; [8] 97% | [5]; at 50.0 µM 94.2% | [6]; [8] 98% | [6]; at 50.0 µM 99.2%
inactive: [1]; [7] 22% | [2]; [7] 11% | [3]; [7] 30% | [3]; at 50.0 µM 52.5% | [4]; [7] 3% | [5]; [7] 7% | [6]; [7] 49%
